Calls of active or inactive are those of the source. How the source made its calls: active means hit-call score of the fitted dose curve at least 0.9, where 1 is the maximum; inactive means score below 0.9.

Read-out in test [1]: Human Leukocyte Antigen - DR isotype (HLADR), HLA-DRA (gene 3122)
In words: BSK_BE3C_HLADR: BioMAP Diversity Plus: BE3C Assay for Human Leukocyte Antigen - DR isotype (HLADR) Biomarker Activity (AID 2283032). Conditions: primary human bronchial epithelial cells; actives raise or lower the signal. A digest of the protocol:
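Primary human bronchial epithelial cells (BE3C); 24 h chemical exposure; HLA-DR by ELISA; bidirectional curve fit vs DMSO baseline.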

Read-out in test [2]: Vascular cell adhesion molecule 1 (VCAM1), VCAM1 (gene 7412)
Kind of test: BSK_4H_VCAM1: BioMAP Diversity Plus: 4H Assay for Vascular cell adhesion molecule 1 (VCAM1) Biomarker Activity (AID 2283033).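 On outcome: cell-surface VCAM-1 protein measured by ELISA.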 As to conditions: primary human endothelial cells (HUVEC); actives raise or lower the signal. A digest of the protocol: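 HUVEC, 24 h post-dose; VCAM-1 by ELISA. Bidirectional curve fit vs DMSO baseline. Parallel SRB total-protein stain (0.1% SRB after 10% TCA fixation, 560 nm) for cytotoxicity.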

Read-out in test [3]: Interferon-gamma inducible Protein 10 (IP10), CXCL10 (gene 3627)
Kind of test: BSK_BE3C_IP10: BioMAP Diversity Plus: BE3C Assay for Interferon-gamma inducible Protein 10 (IP10) Biomarker Activity (AID 2283034). As to conditions: primary human bronchial epithelial cells; actives raise or lower the signal. The essentials: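 ELISA readout of IP-10 in BE3C system: primary human bronchial epithelial cells, 24 h post-dosing; bidirectional curve fit vs DMSO baseline.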

Read-out in test [4]: Monokine induced gamma interferon (MIG), CXCL9 (gene 4283)
In words: BSK_BE3C_MIG: BioMAP Diversity Plus: BE3C Assay for Monokine induced gamma interferon (MIG) Biomarker Activity (AID 2283035).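 On outcome: MIG protein measured by ELISA in BE3C cultures after 24 h of dosing.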 As to conditions: primary human bronchial epithelial cells; actives raise or lower the signal. The essentials: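 Dose cells (human primary bronchial epithelial), incubate 24 h, quantify MIG by ELISA, then fit concentration–response in both directions relative to DMSO control.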

Read-out in test [5]: Transforming growth factor beta 1 (TGFb1), TGFB1 (gene 7040)
Kind of test: BSK_BE3C_TGFb1: BioMAP Diversity Plus: BE3C Assay for Transforming growth factor beta 1 (TGFb1) Biomarker Activity (AID 2283036;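 on outcome: TGF-b1 protein level measured by ELISA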). As to conditions: primary human bronchial epithelial cells; actives raise or lower the signal. The essentials:
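Read-out: ELISA for TGF-b1 in primary human bronchial epithelial cultures, 24 h post-dose. Bidirectional curve fitting vs DMSO control; gain or loss of signal both scored.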

Read-out in test [6]: Plasminogen activator inhibitor-1 (PAI1), SERPINE1 (gene 5054)
In words: BSK_BE3C_PAI1: BioMAP Diversity Plus: BE3C Assay for Plasminogen activator inhibitor-1 (PAI1) Biomarker Activity (AID 2283037). As to conditions: primary human bronchial epithelial cells; actives raise or lower the signal. A digest of the protocol: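 ELISA read-out of PAI-1 from human bronchial epithelial primary cells, 24 h post-dosing; bidirectional curve fit vs DMSO baseline, gain or loss of signal scored.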

Read-out in test [7]: urokinase plasminogen activator (uPA), PLAU (gene 5328)
Kind of test: BSK_BE3C_uPA: BioMAP Diversity Plus: BE3C Assay for urokinase plasminogen activator (uPA) Biomarker Activity (AID 2283038).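 On outcome: uPA protein level quantified by ELISA in cell cultures; uPA read one day after compound addition.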 As to conditions: primary human bronchial epithelial cells; actives raise or lower the signal. A digest of the protocol: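 Bronchial epithelial cells (human, primary); chemical 24 h; uPA by ELISA; bidirectional fit vs DMSO. SRB (0.1%, after 10% TCA fixation, 560 nm) in parallel cultures for cytotoxicity.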

Read-out in test [8]: Urokinase-type plasminogen activator receptor (uPAR), PLAUR (gene 5329)
Kind of test: BSK_BE3C_uPAR: BioMAP Diversity Plus: BE3C Assay for Urokinase-type plasminogen activator receptor (uPAR) Biomarker Activity (AID 2283039).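 On outcome: uPAR protein level measured by ELISA on the cells; cells exposed to compound for one day before measurement.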 As to conditions: primary human bronchial epithelial cells; actives raise or lower the signal. The essentials:
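ELISA readout of uPAR on human lung primary bronchial epithelial cells, 24 h post-dosing. Bidirectional curve fit relative to DMSO vehicle baseline; gain or loss of signal both scored.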

Read-out in test [9]: Interleukin-6 (IL6), IL6 (gene 3569)
Kind of test: BSK_CASM3C_IL6: BioMAP Diversity Plus: CASM3C Assay for Interleukin-6 (IL6) Biomarker Activity for (AID 2283040). Conditions: primary human coronary artery smooth muscle cells; actives raise or lower the signal.

Read-out in test [10]: Tissue plasminogen activator (tPA), PLAT (gene 5327)
In words: BSK_BE3C_tPA: BioMAP Diversity Plus: BE3C Assay for Tissue plasminogen activator (tPA) Biomarker Activity (AID 2283041).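 On outcome: tPA level quantified by ELISA one day after compound addition.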 As to conditions: primary human bronchial epithelial cells; actives raise or lower the signal. A digest of the protocol:
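ELISA read-out of tPA on human primary bronchial epithelial cells, 24 h post-dosing; bidirectional fit vs DMSO negative control/baseline.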

For the compound `C/C=C/c1ccc(OC)cc1`, the outcome in [1], in test [2], in test [3], in test [4], in test [5] and in [6] was inactive. Besides, the outcome in test [7], in test [8], in test [9] and in [10] was inactive.
As to `O=C(O)CC(O)(CC(=O)O)C(=O)O`, the outcome in test [1], in test [2], in test [3], in test [4], in test [5] and in test [6] was inactive. The outcome in test [7], in test [8], in test [9] and in test [10] was inactive.
On to `O=C(N[C@@H](c1ccccc1)[C@@H]1CCCCN1)c1cccc(C(F)(F)F)c1Cl`, for which the half-maximal activity concentration (AC50) was 33.2 µM (active) in test [1]; 33.5 µM (active) in [3]; 34.7 µM (active) in test [4]; 36.7 µM (active) in test [5]; 32.4 µM (active) in [6]; 28.7 µM (active) in test [7]. In addition, the AC50 is 33.3 µM (active) in test [8] and 24 µM (active) in test [10]. Further, the outcome in test [2] and in [9] was inactive.
`CC(C)NCC(O)c1ccc(O)c(O)c1` (stereo not given): the outcome in test [1], in [2], in [3], in test [4], in test [5] and in test [6] was inactive. Also, the outcome in [7], in [8], in [9] and in test [10] was inactive.
For `CCCCc1nc2cccnc2n1Cc1ccc(-c2ccccc2-c2nnn[nH]2)cc1`, the outcome in test [1], in test [2], in test [3], in test [4], in test [5] and in test [6] was inactive. The result in test [7], in test [8], in test [9] and in test [10] was inactive.
As to `Cc1cn([C@H]2C=C[C@@H](CO)O2)c(=O)[nH]c1=O`, the outcome in test [1], in test [2], in test [3], in [4], in test [5] and in [6] was inactive. In addition, the result in test [7], in [8], in [9] and in [10] was inactive.
On to `COc1ccc(C(=O)Nc2nc3ccccc3c(NCc3ccccc3)c2C#N)cc1`, for which the result in test [1], in test [2], in test [3], in [4], in test [5] and in [6] was inactive. In addition, the outcome in test [7], in [8], in [9] and in [10] was inactive.
As to `CCCCCCCC(=O)OC`, the outcome in test [1], in test [2], in [3], in [4], in test [5] and in [6] was inactive. The outcome in test [7], in test [8], in [9] and in test [10] was inactive.
Take `O=C1O[C@H]([C@H](O)CO)C(O)=C1O`: the result in [1], in test [2], in test [3], in test [4], in [5] and in [6] was inactive. Besides, the outcome in [7], in [8], in [9] and in [10] was inactive.
`CC(C)(O)c1ccc(CNC(=O)c2cccnc2Oc2ccc(F)cc2)cc1`: the result in test [1], in test [2], in [3], in test [4], in test [5] and in [6] was inactive. The outcome in test [7], in test [8], in [9] and in test [10] was inactive.
`Oc1ccc(O)cc1`: the result in test [1], in [3], in [4], in test [5], in test [6] and in [8] was inactive. For the same compound, the result in [9] and in [10] was inactive. Moreover, the half-maximal activity concentration (AC50) in [2] is 10.9 µM (active); in test [7], 7.83 µM (active).
As for `CN(C)C(=O)NC1(c2ccccc2)CCN(CC[C@@]2(c3ccc(F)c(F)c3)CN(C(=O)c3ccccc3)CCO2)CC1`, the outcome in test [1], in test [2], in [3], in test [4], in test [5] and in test [6] was inactive. Also, the outcome in test [7], in test [8], in test [9] and in test [10] was inactive.
`CCCCCCC(CCCCCCCCCCC(=O)OCC(COC(C)=O)OC(C)=O)OC(C)=O` (stereo not given): the AC50 is 10 µM (active) in test [1]; 11.4 µM (active) in test [3]; 13.7 µM (active) in [4]; 7.57 µM (active) in [5]; 7.39 µM (active) in test [6]; 13.2 µM (active) in test [7]. The half-maximal activity concentration (AC50) in test [10] was 3.58 µM (active). For the same compound, the outcome in test [2], in test [8] and in test [9] was inactive.
For `NC1CCCCC1`, the result in test [1], in test [2], in [3], in test [4], in test [5] and in test [6] was inactive. Besides, the result in [7], in test [8], in test [9] and in test [10] was inactive.
On to `O=C(Oc1ccccc1)c1cccc(C(=O)Oc2ccccc2)c1`, for which the outcome in [1], in [2], in [3], in test [4], in [5] and in test [6] was inactive. The outcome in test [7], in test [8], in test [9] and in test [10] was inactive.
`CCc1nc(N)nc(N)c1-c1ccc(Cl)cc1`: the outcome in test [1], in [2], in test [3], in test [4], in [5] and in test [6] was inactive. In addition, the result in test [7], in test [8], in [9] and in test [10] was inactive.
Turning to `CCCCC(CC)CO` (stereo not given), the outcome in test [1], in test [2], in test [3], in test [4], in test [5] and in test [6] was inactive. In addition, the outcome in test [7], in test [8], in test [9] and in [10] was inactive.
With `CC(=O)OCC(COC(C)=O)OC(C)=O`, the result in [1], in test [2], in test [3], in test [4], in test [5] and in test [6] was inactive. Moreover, the outcome in test [7], in test [8], in [9] and in test [10] was inactive.
`N[C@@H](Cc1c[nH]c2ccccc12)C(=O)O`: the result in [1], in test [2], in test [3], in [4], in test [5] and in [6] was inactive. Also, the outcome in test [7], in test [8], in test [9] and in [10] was inactive.
Regarding `O=NO`, the outcome in test [1], in test [2], in test [3], in [4], in [5] and in [6] was inactive. Also, the outcome in test [7], in test [8], in test [9] and in [10] was inactive.
As to `CC(=O)O`, the result in [1], in test [2], in test [3], in test [4], in test [5] and in test [6] was inactive. Moreover, the result in [7], in test [8], in test [9] and in test [10] was inactive.
For `CS(=O)(=O)c1ccc([C@@H](C[C@H]2CCC(=O)C2)C(=O)Nc2cnccn2)cc1Cl`, the outcome in test [1], in test [2], in test [3], in test [4], in test [5] and in test [6] was inactive. Besides, the outcome in [7], in [8], in [9] and in test [10] was inactive.

The term AC50 denotes the concentration giving half of the maximal activity seen.

The values above are taken from PubChem BioAssay (EPA / NIEHS).
